Screening results deposited in PubChem by National Center for Advancing Translational Sciences (NCATS).
This is one part of a sample in which hits are shown more often than they occur.
aSyn tox rescue – rescues yeast growth from alpha-synuclein toxicity. S. cerevisiae alpha-synuclein toxicity rescue, BacTiter-Glo growth, 24 h. AID 1347070. Potency, µM (series often up to 46.1 µM), most hits filed as activators. hit rate 0.02% among 94,000; active = well fitted activation curve with a large enough effect; note: 0% is about no effect
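Growth restoration measured by BacTiter-Glo luminescence after 24 hr at 30 deg C; alpha-synuclein yeast, raffinose-pregrown to mid-log, were added at OD600=0.02 in galactose medium onto pinned compounds.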
Active calls of the source: *; i = inactive. Potency is the fitted concentration of half-maximal effect.

SMILES | aSyn tox rescue
COc1ccccc1NC(=O)C1=C(C)Nc2c(C(=O)Nc3cccc(C)c3)cnn2C1c1ccccc1Cl (stereo not given) | i
Cc1ccc2oc(=O)c3cc(C(=O)NCc4ccc(Cl)cc4)sc3c2c1 | i
Cc1ccc(CNC(=O)C(=O)Nc2c3c(nn2-c2ccc(F)cc2)CSC3)cc1 | i
COc1cccc(Cn2ccn(-c3ccc(F)cc3)c(=O)c2=O)c1 | i
Cc1ccccc1CN1C(=O)c2ccccc2S(=O)c2ccc(C(=O)NC3CCC(C)CC3)cc21 (stereo not given) | i
O=C(CCN1C(=O)c2ccccc2Sc2ncccc21)Nc1ccc(F)cc1F | i
O=C1CCCc2cc(S(=O)(=O)NCC3CCC(C(=O)Nc4ccc(Cl)cc4)CC3)ccc2N1 (stereo not given) | i
COc1ccc(-c2cnc(C)o2)cc1S(=O)(=O)Nc1c(C)cc(C)cc1C | i
CCc1ccc(CN(Cc2ccco2)C(=O)c2cc(-c3ccc(C)c(F)c3)on2)cc1 | i
COc1ccc(OC)c(NC(=O)CSc2ccnc(=O)[nH]2)c1 | i
Cc1ccc(CNC(=O)c2cc3c(=O)oc4ccc(C)cc4c3s2)cc1 | i
O=C(NC1CCCCC1)c1ccc2c(c1)sc1nc(-c3ccccc3)cn12 | i
CCCCN(Cc1cc2ccccc2[nH]c1=O)C(=O)c1cccc(Cl)c1 | i
CCCc1cnc2c(c1SCc1cccc(C)c1)c(=O)n(C)c(=O)n2C | i
O=C(CCSCc1ccc(Cl)cc1)NCc1ccc(F)cc1Cl | i
CSc1ccc(CCNC(=O)c2cc3cc(S(=O)(=O)N4CCCCC4)ccc3n2C)cc1 | i
CCCn1cc(S(=O)(=O)c2ccccc2)c(=O)c2cc(F)c(N3CCCC(C)C3)cc21 (stereo not given) | i
CC(Sc1nnc(CNC(=O)c2ccco2)n1C)C(=O)Nc1nccs1 (stereo not given) | i
COc1cccc(NC(=O)CN(C)C(=O)Cn2c(=O)oc3ccccc32)c1 | i
COc1ccc(NC(=O)CSc2oc(-c3cccs3)nc2S(=O)(=O)c2ccc(Br)cc2)c(OC)c1 | i
COc1ccc(NC(=O)C(=O)NCC(c2cccnc2)N2CCc3ccccc3C2)cc1 (stereo not given) | i
O=S(=O)(Nc1ccc2nc(-c3ccc(F)cc3)oc2c1)c1ccccc1 | 20µM*
Cc1oc2c(C)c3oc(=O)c(CCC(=O)N4CCCCC4)c(C)c3cc2c1C | i
O=c1oc2ccccc2cc1-c1nc(-c2cccs2)no1 | i
CC(=O)c1ccc(NC(=O)CSc2nc3c(=O)n(C)c(=O)n(C)c3n2C)cc1 | i
SMILES | aSyn tox rescue
COc1ccc(Nc2nc3c(S(=O)(=O)c4ccc(Br)cc4)nnn3c3ccsc23)c(OC)c1 | i
CCc1ccc(C(=O)c2cn(CC(=O)Nc3ccc(F)cc3)c3ccc(F)cc3c2=O)cc1 | i
CCOc1ccc(NC(=O)c2c(NCc3ccc(C)o3)sc3c2CCCCC3)cc1 | i
Cc1c(Cl)ccc2sc(N3CCN(C(=O)C(C)C)CC3)nc12 | i
O=C(c1ccccc1Cl)N(Cc1ccco1)Cc1ccco1 | i
COCC1CCN(Cc2cn(C)nc2-c2cccc(Cl)c2)C1 (stereo not given) | i
Cc1ccc(CCNC(=O)CS(=O)Cc2nc(-c3ccccc3C)oc2C)cc1 (stereo not given) | i
CC(CNC(=O)c1ccc2c(c1)nc1n2CCOC1)c1ccccc1 (stereo not given) | i
O=S(=O)(c1ccc(Cl)cc1)c1nc(-c2cccs2)oc1SCc1ccc(F)cc1 | i
CCc1cc2c(cc3c(=O)n(CC(=O)NC(C)c4ccccc4)ncn32)s1 (stereo not given) | i
CCOC(=O)c1cnn(-c2ccc(OC)cc2)c1C1CCN(C(=O)OC(C)(C)C)CC1 | i
Cc1ccn2c(=O)cc(COc3ccc(NC(=O)COc4ccc(Cl)cc4)cc3)nc2c1 | i
CCn1cc(C(=O)NCCCOC)c(=O)c2cc(S(=O)(=O)N3CCc4ccccc4C3)ccc21 | i
COc1ccc2[nH]cc(CCNC(=O)c3cnn(-c4ccccc4Cl)c3C3CCN(C(=O)OC(C)(C)C)CC3)c2c1 | i
CC1CCc2onc(C(=O)N3CCN(c4ccc(F)cc4)CC3)c2C1 (stereo not given) | i
COc1ccc(-c2[nH]c(-c3ccc(C)cc3)nc2SCC(=O)NCC2CCCO2)cc1 (stereo not given) | i
CCC12CN3CC(C)(CN(C1)C3c1c[nH]c3ccc(OC)cc13)C2=O (stereo not given) | i
Cc1cccc2sc(N(Cc3cccnc3)C(=O)Cc3ccccc3)nc12 | 10µM*
O=C(Nc1ccc(Br)cc1F)c1ccc2nc(CCc3ccccc3)oc2c1 | i
CCOC(=O)c1ccc(NC2=CC(c3ccc(F)cc3)N(c3ccc(C(=O)OCC)cc3)C2=O)cc1 (stereo not given) | i
Cc1cc(C)c(S(=O)(=O)NCC(c2cccs2)S(=O)(=O)c2ccccc2)c(C)c1 (stereo not given) | i
CSc1nc2sc3c(c2c(=O)n1-c1ccc(C)c(Cl)c1)CCN(C(C)=O)C3 | i
CCOc1ccc(NC(=O)c2c(NCc3cccnc3)sc3c2CCCC3)cc1 | i
COc1ccc(CCNS(=O)(=O)c2ccc(F)c(C(=O)Nc3ccc(Cl)cc3)c2)cc1OC | i
Cc1noc(Cn2c(=O)c3ccccc3n(CC(=O)Nc3ccc(Cl)cc3)c2=O)n1 | i
SMILES | aSyn tox rescue
Cc1c(C(=O)Nc2ccc(F)c(F)c2)oc2ccc(S(=O)(=O)N(C)C3CCCCC3)cc12 | i
CCc1ccccc1NC(=O)N1CCc2c([nH]c3ccccc23)C1c1ccc(C)cc1 (stereo not given) | i
O=C(Cc1ccccc1)N(Cc1cccnc1)c1nc2c(Cl)cccc2s1 | 14µM*
CCCCn1c(N)c(N(CC(C)C)C(=O)C2CCN(S(=O)(=O)c3ccc(Cl)cc3)CC2)c(=O)[nH]c1=O | i
CCOC(=O)c1scc(-c2ccccc2)c1S(=O)(=O)Nc1ccccc1OC | i
CCc1ccc(CNC(=O)c2cnc3sc(N4CCCC4)nn3c2=O)cc1 | i
O=C(NCCS(=O)(=O)N1CCN(c2ccccc2F)CC1)C(c1ccccc1)c1ccccc1 | i
COc1cc2ccccc2cc1C(=O)N1CCN(c2nc3c(C)cc(C)cc3s2)CC1 | i
COc1ccc(C(=O)N2CCN(c3nc4c(C)c(Cl)ccc4s3)CC2)c(OC)c1 | 16µM*
Cc1cc(C)c2nc(N(Cc3cccnc3)C(=O)c3cccs3)sc2c1 | i
CCCN(CCC)CCCNC(=O)c1cc2c(=O)oc3ccc(C)cc3c2s1 | 13µM*
O=C(C1COc2ccccc2O1)N(Cc1cccnc1)c1nc2c(Cl)cccc2s1 (stereo not given) | i
CCc1ccccc1S(=O)(=O)Cc1ccc(C(=O)NCCc2ccc(C)cc2)o1 | i
CCC(=O)N1CCc2cc(Br)cc(S(=O)(=O)N3CCCC(C(=O)NCc4ccccc4)C3)c21 (stereo not given) | i
Cc1ccc(/C=C(\C#N)c2nc3ccccc3c(=O)[nH]2)cc1 | i
CN1C(=O)c2ccccc2Sc2ccc(NC(=O)COc3ccccc3)cc21 | i
COc1cccc2sc(N(Cc3cccnc3)C(=O)COc3ccccc3)nc12 | i
COc1ccc(C2=C(C)C(N3CCC(C(=O)Nc4ccccc4F)CC3)=NS2(=O)=O)cc1 | i
CCOc1ccc(C(=O)Nc2cc(-c3ccccc3)no2)cc1 | i
COC(=O)c1ccc(C(=O)OC)c(NC(=O)N2CC3CCCN3c3ccccc32)c1 (stereo not given) | i
CCn1c(SCc2ccccc2F)nc(=O)c2c(C(=O)OC)cc(C3CC3)nc21 | i
